The whole screen tested about 390,000 compounds, of which about 4,700 (1.2%) were called active. Where a call stands in place of a potency, no number is given. About 4% were inconclusive and are not listed. Calls come from the whole dose curve; as a rule, active = well fitted inhibition curve with a large enough effect; inconclusive = small, poorly fitted or top-dose-only effect, or another doubt; inactive = no such curve, though single readings can be large or run the other way. This excerpt belongs to a sample that is enriched for actives.
biological target: DNA polymerase eta (Homo sapiens) (UniProt Q9Y253); test: qHTS for Inhibitors of Polymerase Eta; details: recombinant Pol eta, fluorescent DNA replication assay; series mostly up to 114 µM
Sequence (Q9Y253 whole entry, looked up): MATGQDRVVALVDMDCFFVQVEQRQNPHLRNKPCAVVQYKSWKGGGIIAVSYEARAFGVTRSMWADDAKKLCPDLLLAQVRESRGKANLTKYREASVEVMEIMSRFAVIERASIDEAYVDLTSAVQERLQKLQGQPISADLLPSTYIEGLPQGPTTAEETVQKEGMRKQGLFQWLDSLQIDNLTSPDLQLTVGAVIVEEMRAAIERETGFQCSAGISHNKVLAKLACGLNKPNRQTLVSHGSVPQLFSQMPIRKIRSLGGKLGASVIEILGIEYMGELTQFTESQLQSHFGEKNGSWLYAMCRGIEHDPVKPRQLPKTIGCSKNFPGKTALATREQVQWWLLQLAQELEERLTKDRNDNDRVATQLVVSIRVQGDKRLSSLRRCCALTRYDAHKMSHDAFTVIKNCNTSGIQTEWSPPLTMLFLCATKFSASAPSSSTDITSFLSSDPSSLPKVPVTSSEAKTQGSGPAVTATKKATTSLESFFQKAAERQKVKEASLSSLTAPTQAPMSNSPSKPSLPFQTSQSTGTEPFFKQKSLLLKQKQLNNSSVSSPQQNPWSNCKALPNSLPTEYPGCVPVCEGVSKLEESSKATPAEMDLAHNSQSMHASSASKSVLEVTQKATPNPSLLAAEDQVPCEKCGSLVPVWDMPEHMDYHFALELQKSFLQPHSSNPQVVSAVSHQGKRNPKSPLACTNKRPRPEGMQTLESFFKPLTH
Outline: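 Fluorescent replication assay: 50 nM final substrate added after a 15 min room-temperature compound preincubation with 10 nM enzyme. Signal taken at 0 min and again at 10 min.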
Potency is the fitted concentration of half-maximal effect.

Row | Structure (SMILES) | Potency
1 | C=CCOC(=O)C1=C(C)NC(SCC(=O)OCC)=C(C#N)C1c1ccc(C)cc1 (stereo unspecified) | 17.8 µM (active)
2 | COc1cccc(Nc2nc3ccccc3c3nncn23)c1 | inactive
3 | O=C(c1ccccc1)c1ccc(OC(=O)N2CCCC2)cc1 | inactive
4 | COc1ccccc1Nc1c2c(nc3ccc(NC(=O)/C=C/c4cc(OC)c(OC)c(OC)c4)cc13)CCCC2 | inactive
5 | CCOC(=O)c1ccc(NC(=O)c2csc3c2CCCCC3)cc1 | inactive
6 | CCOC(=O)c1cc2c(=O)n3ccccc3nc2n(Cc2ccco2)c1=NC(=O)c1ccc(F)cc1 | inactive
7 | O=C(CCCOc1ccccc1)Nc1cccc(C(=O)O)c1 | inactive
8 | Cc1nc2nc(SCC(=O)NC3CCC(C)CC3)nn2c(C)c1Cc1ccccc1Cl (stereo unspecified) | inactive
9 | CCOC(CNC(=O)C1CCN(S(=O)(=O)c2ccc3nc4c(c(C(=O)O)c3c2)CC(C)CC4)CC1)OCC (stereo unspecified) | 31.6 µM (active)
10 | Cc1ccc(-c2nnc(SCC(=O)NCc3ccccc3)nc2-c2ccc(C)cc2)cc1 | inactive
11 | C=C(C)C(=O)O[C@H]1C/C(C)=C\C(=O)/C=C(\C)[C@H](O)[C@@H]2OC(=O)C(=C)[C@@H]21 | 20 µM (active)
12 | CCOc1ccccc1/C=c1\sc2nc(-c3ccco3)nn2c1=O | 7.94 µM (active)
13 | Cc1ccc(N2CC(c3nnc(Cc4ccccc4Cl)o3)CC2=O)cc1 (stereo unspecified) | inactive
14 | Cc1ccc(-c2nnc(Nc3cccc(Br)c3)c3ccccc23)cc1S(=O)(=O)NCC1CCCO1 (stereo unspecified) | inactive
15 | Cc1ccc(F)cc1NC(=O)CCSc1nc(-c2ccco2)cc(C(F)(F)F)n1 | inactive
16 | CC(C)(CNC(=O)c1ccc(Cl)c(S(=O)(=O)N2CCc3ccccc3C2)c1)N1CCOCC1 | inactive
17 | CCCCc1nn2c(=O)cc(COC(=O)c3cccc(NC(=O)COc4ccccc4)c3)nc2s1 | inactive
18 | Cc1c2cnn(-c3ccccc3)c(=O)c2c(C)n1C(C)C(=O)Nc1ccc(Br)cc1F (stereo unspecified) | inactive
19 | COc1ccc(-c2nc3ccc(C(=O)NCc4ccc(C)cc4)cc3nc2-c2ccc(OC)cc2)cc1 | inactive
20 | CCCc1cc(=O)[nH]c(SCC(=O)Nc2ccc(C(=O)Nc3ccccc3OC)cc2)n1 | inactive
21 | COc1cccc(NC(=O)CN2C(=O)c3ccccc3Sc3ncccc32)c1 | inactive
22 | O=c1cc2nc(-c3ccccc3)nc(SCCOc3ccc(Cl)cc3)n2[nH]1 | inactive
23 | CCS(=O)(=O)C1=NSC2=NC(=O)/C(=C\c3ccc(OS(=O)(=O)c4ccccc4)cc3)C(=N)N21 | 20 µM (active)
24 | CC1(c2ccccc2Cl)NC(=O)N(CC(=O)NC(=O)NCc2ccco2)C1=O (stereo unspecified) | inactive
25 | COc1ccc(NC(=O)CSC2=Nc3ccccc3C3=NC(CC(=O)NCc4ccccc4OC)C(=O)N23)cc1Cl (stereo unspecified) | inactive
26 | O=C(CN1C(=O)c2cccc3cccc1c23)Nc1ccccc1 | 50.1 µM (active)

Source: PubChem BioAssay AID588591 (National Center for Advancing Translational Sciences (NCATS), 2011)
